PubChem BioAssay (NCI)
Values joined by “and” are separate entries in the source; they are usually repeats but may differ in a detail not shown here. Equal values may be shown once. About 83,000 compounds went through this panel and 20% of them were active in at least one assay; those are over-represented in the sample as a whole.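 Values shown are percent growth following 48 h exposure of cells in 96-well plates to a single concentration of compound; below 10 was considered active.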 Active and inactive are the calls of the source.

These compounds were tested on HL-60(TB) leukemia (assay: NCI-60 one-dose screen, 48 h (100 = growth as untreated, 0 = no growth, -100 = all killed)). Details: 10 µM unless noted.
In the case of `Nc1ccc(S(=O)(=O)c2ccc(N)cc2)cc1`, the growth is reported as 67.4% (inactive).
In the case of `Cc1[nH]c(=O)[nH]c(=O)c1CCSSCCc1c(C)[nH]c(=O)[nH]c1=O`, the growth is reported as 99.5% (inactive).
For `COc1cc(/C=N/Nc2nc3c([nH]2)c(=O)n(C)c(=O)n3C)ccc1O`, the growth was 90.7% (inactive) and 103% (inactive).
For `COC(=O)CCC(=O)C(=O)OC`, the growth was -21% [10 mM] (active).
With `CC1(C)C2CC1C1(/C=N/NC(N)=S)C(C2)C(C#N)(C#N)C1(C#N)C#N` (stereo not given) the growth was 13.5% (inactive).
With `COc1ccc(-c2csc(N(C(=O)N3CCN(c4cc5c(cc4F)c(=O)c(C(=O)O)cn5C4CC4)CC3)c3ccccc3)n2)cc1` the growth was -29.6% (active).
`CC(=O)Nc1cccc2c1CCCC2` was tested, and the growth was 89.5% (inactive) and 105% (inactive).
In the case of `CCOc1ccc(NC(=S)N2CCC(CCCC3CCN(C(=S)Nc4ccc(OCC)cc4)CC3)CC2)cc1`, the growth is reported as 68.9% (inactive).
In the case of `COc1ccc(C2c3cccn3-c3ccccc3N2C(C)=O)cc1` (stereo not given), the growth is reported as -49.9% (active).
In the case of `C[n+]1c2ccccc2c(NC2CCNCC2)c2[nH]c3ccccc3c21`, the growth is reported as 61.4% (inactive).
With `COc1ccc(-c2ncnc3c2ncn3C/C=C/CCl)cc1` the growth was 65% (inactive) and 79.4% (inactive).
For `Oc1ccc(CN(Cc2ccc(C(F)(F)F)cc2)Cc2ccc(O)c3ncccc23)c2cccnc12`, the growth was -11% (active).
With `CN(C)Cc1ccc[nH]1` the growth was 109% (inactive).
With `c1ccc2cc(C[n+]3ccn(Cc4ccc5ccccc5n4)c3)ccc2c1` the growth was -42.3% (active) and -25.4% (active).
For `Nc1nc2c(c3ncccc13)C(c1ccc(Cl)c(Cl)c1)Cc1ncccc1-2` (stereo not given), the growth was -7.14% (active).
`COc1cccc(C(=O)N(c2ccc(F)c(F)c2)C(C(=O)NC(C)(C)C)c2cc3c(C)cc(C)cc3nc2Cl)c1` (stereo not given) was tested, and the growth was 63.3% (inactive).
For `Clc1ccc(/C=C/c2ccc3ccccc3n2)cc1`, the growth was -14.2% (active) and 77.3% (inactive) and 60.8% (inactive).
`COc1ccc(/C=C/C(=C/c2c(O)[nH]c3cc(Br)ccc23)N=O)cc1` was tested, and the growth was 119% (inactive).
With `O=C(CSc1nnc(-c2ccc(NC(=O)c3cccnc3)cc2)o1)N[C@@H](Cc1ccc(O)cc1)C(=O)O` the growth was 99.4% (inactive).
`Cc1ccc2nc3ccccc3c(NCc3ccccc3)c2c1` was tested, and the growth was 40.6% (inactive).
With `COC(=O)c1cc(-c2cccs2)c(C#N)c(N)c1C#N` the growth was 108% (inactive).
With `Cc1cc(=O)[nH]c(N=Nc2c(O)[nH]c3ccccc23)n1` the growth was 79.8% (inactive).
For `CC1OS(=O)OC1C` (stereo not given), the growth was 96.3% (inactive) and 89.9% (inactive).
With `Nc1ccn(-c2ccc(Br)cc2)c(=O)n1` the growth was 125% (inactive).
`Nc1ncnc2c1N=C(c1ccc3c(c1)OCO3)CC(c1cccc(Nc3ccnc4cc(Cl)ccc34)c1)N2` (stereo not given) was tested, and the growth was 37.9% (inactive).
In the case of `Cc1nc2n(c(=O)c1CCN1CCC(c3noc4cc(F)ccc34)CC1)CCC[C@@H]2O`, the growth is reported as 89.7% (inactive).
`C=C(C)[C@@H]1CC[C@]2(CN)CC[C@]3(C)[C@H](CC[C@@H]4[C@@]5(C)CCC(N)[C@@](C)(CO)[C@@H]5CC[C@]43C)[C@@H]12` (stereo not given in full) was tested, and the growth was -66.1% (active).
With `COc1ccc(-c2nc(Nc3ccc(F)cc3)nc(Nc3ccc4c(c3)nc(C)n4Cc3ccccc3)n2)cc1` the growth was -11.4% (active).
With `Nc1c2c(nc3ccc(Br)cc13)CC(c1ccccc1)CC2=O` (stereo not given) the growth was 10.7% (inactive).
With `C=CCn1c(SCC(=O)Nc2ccc(C(=O)/C=C/c3cc(OC)c(OC)c(OC)c3)cc2)nnc1-c1ccccc1` the growth was 71.8% (inactive).
With `CN1CCN(C(=O)OCc2ccc3c(Cl)cc(Cl)c(O)c3n2)CC1` the growth was -18.9% (active).
In the case of `O=C1c2ccccc2C(=O)c2c1oc1c2c(=O)[nH]c2ccccc21`, the growth is reported as 2.26% (active).
With `CN1CCN(CCC=C2c3ccccc3Sc3ccc(S(=O)(=O)N(C)C)cc32)CC1` the growth was 91.3% (inactive) and 80.6% (inactive).
In the case of `O=c1c2cccc3c(Nc4ccc(F)cc4)ccc(c32)c2nc3ccccc3n12`, the growth is reported as 124% (inactive).
With `Cc1oc(-c2ccc(Cl)cc2)nc1/C=C/C(=O)c1ccccc1` the growth was 97.1% (inactive).
`CN(C)c1ccc2nc3ccc(N)cc3[n+](-c3ccccc3)c2c1` was tested, and the growth was -5.21% (active) and 4.22% (active).
`CC(C)(C)n1cc(-c2ccnc(NCCCNS(=O)(=O)c3ccc(Cl)cc3)c2)c(-c2cccc(F)c2)n1` was tested, and the growth was 85.8% (inactive).
For `CS(=O)(=O)c1ccc(-c2cnn3ccc(-c4cccc(S(=O)(=O)C5CC5)c4)nc23)cc1`, the growth was 24.3% (inactive).
With `COc1ccc(-n2nc(C(=O)Nc3ccc(F)cc3)nc2-c2cc(OC)c(OC)c(OC)c2)cc1` the growth was 91.5% (inactive).
With `Cc1ccc(Cl)c(NS(=O)(=O)c2ccc(-c3cnc(C4CC4)o3)cc2)c1` the growth was -22% (active).
